Bioassay records: PubChem BioAssay, several laboratories
Only some compounds are listed: those with a hit (about 3.4% of all), similar ones and a draw of the others.
sPLA2-III inh: human group III sPLA2 inhibitors, primary screen, biochemical, QFRET, BODIPY PC-A2 liposome substrate | Group 3 secretory phospholipase A2 (Homo sapiens), Q9NZ20 | QFRET BODIPY PC-A2 liposome hydrolysis, fluorescence | inhibition, % at 12.2 µM | 370,000 tested, 0.56% active | AID 743126, 2013;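 active = inhibition above mean plus 3 SD of compounds lying within the high and low control bounds, cut at about 19% in these data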;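 note: 0% = median of test compound wells and 100% = no enzyme DMSO wells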
ADAM10 inh: human ADAM10 inhibitors, primary screen, biochemical, QFRET, HTS; Disintegrin and metalloproteinase domain-containing protein 10 (Homo sapiens), O14672; recombinant ADAM10, EDANS/DABCYL FRET peptide cleavage, 3 h; inhibition, % at 7 µM; 370,000 tested, 0.62% active;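 active = inhibition above a per-campaign cutoff equal to the mean of compounds falling between control-based bounds plus 3 SD, cut at about 20% in these data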;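 note: 0% = DMSO wells while the 100% control is not disclosed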
ADAM17 inh: ADAM17 inhibitors, primary screen, biochemical, QFRET; Disintegrin and metalloproteinase domain-containing protein 17 (Homo sapiens), P78536; recombinant ADAM17, EDANS/DABCYL FRET peptide cleavage; inhibition, % at 6.95 µM; 370,000 tested, 0.83% active; AID 720648, 2013;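 active = inhibition above the mean of compounds lying between control limits plus 3 SD, set per campaign, cut at about 8.5% in these data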;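 note: 0% = DMSO-only wells as the low control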
KLK7 zymogen act: proKLK7 zymogen activators, primary screen, biochemical, fluorescence intensity | purified proKLK7, EDANS-DABCYL substrate fluorescence; 100% is mature enzyme control, 0% vehicle | activation, % at 7 µM | 370,000 tested, 0.9% active;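 active = activation above the mean of all tested compounds plus 3 SD, computed per campaign excluding outliers beyond control limits, cut at about 13% in these data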
NRP1-CendR mod: modulators of CendR peptide binding to NRP-1, primary screen, biochemical, fluorescence polarization, uHTS | FAM-RPARPAR peptide binding to NRP-1 | inhibition, % at 25 µM | 360,000 tested, 0.85% active;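 active = inhibition or corrected inhibition above about 18%, plus a signal ratio from 0.5 to 1.5, limit read from the data, passing the limit was not always enough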
ADAM10 counter: ADAM10 inhibitors, counter-screen for ADAM17 exosite inhibitor project, biochemical, FRET, human ADAM10 | recombinant ADAM10, EDANS/DABCYL FRET peptide cleavage, 3 h | shares compounds with ADAM17 inh | AID 743256, 2014 | inhibition, % at 6.95 µM | 2,900 tested, 47% active;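 active = mean inhibition over the triplicate runs exceeds the activity threshold set in the earlier primary screen, cut at about 20% in these data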;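 note: 0% = DMSO wells and 100% = marimastat wells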
ADAM17 confirm: ADAM17 inhibitors, hit retest, confirmation, biochemical, QFRET peptide cleavage; shares compounds with ADAM17 inh; recombinant ADAM17, EDANS/DABCYL QFRET peptide cleavage; inhibition, % at 6.95 µM; 2,900 tested, 65% active; AID 743257, 2014;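 active = mean inhibition across replicates above the hit cutoff set in the primary screen, cut at about 8.5% in these data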;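 note: 0% = DMSO wells and 100% = marimastat wells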
Numbers without * were called inactive; · = not tested or not shown.

SMILES | sPLA2-III inh | ADAM10 inh | ADAM17 inh | KLK7 zymogen act | NRP1-CendR mod | ADAM10 counter | ADAM17 confirm
Cc1ccc(-c2nc3ncccn3c2NC(=O)c2cccc(C)c2)cc1 | -2 | -254 | -74 | 8 | · | · | ·
CC(C)(NO)/C(=N/O)c1cccs1 | 5 | 8 | 9.2* | 0 | -4 | 5 | 5
C[C@H]1COc2cc(Br)ccc2S(=O)(=O)N1Cc1cn(CCC2OCCCO2)nn1 | -5 | 0 | -3 | 0 | · | · | ·
COc1ccc(NC(=O)CN(C)S(=O)(=O)c2ccc3c(c2)CCCN3C(C)=O)cc1 | 1 | -3 | -1 | 0 | 5 | · | ·
CCOc1ccc(C2CC=C(C(=O)O)CN2S(=O)(=O)c2ccc(C)cc2)cc1 (centres undefined) | -12 | -2 | 0 | 0 | · | · | ·
Cc1ccc(S(=O)(=O)Nc2nc(C)c(NC(=O)OCCCl)s2)cc1 | 6 | 0 | 8.9* | -1 | -4 | 3 | 6
O=C(c1ccc(CSc2nc3ccncc3[nH]2)cc1)N1CCN(c2cccc(Cl)c2)CC1 | -23 | 15 | 9.1* | 0 | -6 | 28* | 15*
Clc1cccc(CSc2ncnc3sc4c(c23)CCCC4)c1 | 1 | -2 | 1 | 0 | · | · | ·
COc1ccc(CCN(Cc2cccs2)S(=O)(=O)c2ccccc2)cc1OC | -9 | 10 | 7 | 1 | · | · | ·
CC(C)(C)[C@H](NC(=O)c1cc(Cl)cc(Cl)c1)C(=O)N1CCC[C@H]1C(=O)N[C@H](C#N)CC(=O)O | -4 | -4 | -5 | · | · | · | ·
COc1cccc(C(=O)N/N=C/c2ccc(OC3CSC3)cc2)c1 | 6 | 12 | 9.2* | 1 | 0 | -3 | -1
N#Cc1c(-c2ccccc2)c(-c2ccccc2)nn(CC(=O)NNC(=O)Nc2ccc(Cl)cc2)c1=O | -70 | 15 | 14* | 1 | -6 | 23* | 19*
Cn1c(=O)c2c(ncn2Cc2ccc(O)c([N+](=O)[O-])c2)n(C)c1=O | 1 | 3 | 1 | 0 | · | · | ·
O=C(CSc1nc2ccccc2c(=O)n1-c1ccccc1)N/N=C/C=C/c1ccccc1[N+](=O)[O-] | -8 | -4 | 1 | 0 | 18 | · | ·
Cc1ccccc1C1c2[nH]c3ccccc3c2C[C@H]2C(=O)N(C3CCN(Cc4ccccc4)CC3)CC(=O)N12 (some centres undefined) | -16 | 18 | 8.7* | 2 | -10 | 26* | 14*
NC(=O)C1CCN(c2nc3c(S(=O)(=O)c4ccccc4)nnn3c3ccccc23)CC1 | -5 | -2 | 13* | 0 | 4 | -8 | 2
O=C(CNC(=S)N(Cc1ccccc1)Cc1ccccc1F)NCc1ccccc1 | -20 | 12 | 9.1* | 0 | -1 | 30* | 13*
O=S1(=O)c2ccc(N3CC[C@@H](O)C3)cc2O[C@@H]2CCN1C2 | 7 | -12 | -5 | 0 | · | · | ·
Cc1cnc(NC(=O)CSc2ccc(Cl)cc2)s1 | -10 | 9 | 9.0* | 0 | 0 | 7 | 7
Cc1ccccc1CN1CCCCC(NC(=O)c2ccc3ccccc3c2)C1=O (centres undefined) | 10 | 5 | 22* | 0 | · | 7 | 8
